Here are results for 38 molecules from PubChem BioAssay (Tox21).

Several values for one entry are separate records, joined by “and”; a condition that tells them apart may be missing. Equal entries are not always repeated. Records with an inconclusive call do not appear. A call without a number means that no potency is given here. Activity calls are given as the source filed them. Calls come from the whole dose curve.
Note: nearly all actives have a fitted effect of over 35% in size.
Potency is the fitted concentration of half-maximal effect.

Sequence of Gonadotropin-releasing hormone receptor (Homo sapiens) (P30968 whole entry, looked up): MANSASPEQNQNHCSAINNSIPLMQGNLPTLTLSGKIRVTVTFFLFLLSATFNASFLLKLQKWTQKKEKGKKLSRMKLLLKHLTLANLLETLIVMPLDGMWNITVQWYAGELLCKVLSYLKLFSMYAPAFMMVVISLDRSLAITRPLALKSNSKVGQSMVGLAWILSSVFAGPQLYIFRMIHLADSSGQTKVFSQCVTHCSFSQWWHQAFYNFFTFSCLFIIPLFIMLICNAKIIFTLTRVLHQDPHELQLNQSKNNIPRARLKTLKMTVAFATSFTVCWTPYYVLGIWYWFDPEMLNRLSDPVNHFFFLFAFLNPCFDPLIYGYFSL

System in one assay: not listed separately
Kind of assay: Nuclear factor erythroid 2-related factor 2/antioxidant responsive element (Nrf2/ARE) small molecule agonists: luciferase reporter gene qHTS assay in human keratinocytes (AID 1919969). Conditions: KeratinoSens HaCaT ARE-luciferase, luminescence, 24 h; series mostly up to 92.4 µM. For orientation: A reporter such as luciferase makes a cellular process visible.
Turning to `O=NN(CCO)CCO`, the Potency entry was “inactive”.
On the same count and under the same terms, then `CCOC(=O)C(Cl)Cc1cc(-n2nc(C)n(C(F)F)c2=O)c(F)cc1Cl` (stereo not given), with “inactive”.
Same read-out and setting: the figure for `C[C@H]1O[C@@H](O[C@H]2[C@@H](O)C[C@H](O[C@H]3[C@@H](O)C[C@H](O[C@H]4CC[C@@]5(C)[C@H](CC[C@@H]6[C@@H]5CC[C@]5(C)[C@@H](C7=CC(=O)OC7)CC[C@]65O)C4)O[C@@H]3C)O[C@@H]2C)C[C@H](O)[C@@H]1O` is 61.5 nM (active) and 119 nM (active).
As to `[O-][Br+2]([O-])O`, the Potency entry was “inactive”.
The same measure, in the same setting: the entry for `C[C@@H]1C[C@@H]([C@H](O)CC2CC(=O)NC(=O)C2)C(=O)[C@@H](C)C1` is “inactive”; for `Nc1c(Cl)c(F)nc(OCC(=O)O)c1Cl` it is “inactive”.
On the same count and under the same terms, then `OC(Cc1ccccc1Cl)(Cn1[nH]cnc1=S)C1(Cl)CC1` (stereo not given), with 10.9 µM (active).
The same measure, in the same setting: then `N#CC(C#N)=C(C#N)C#N`, with “inactive”; and `CC1COC(Cn2cncn2)(c2ccc(Oc3ccc(Cl)cc3)cc2Cl)O1` (stereo not given), with “inactive”; and `COCC(C)N(C(=O)CCl)c1c(C)csc1C` (stereo not given), with 68.6 µM (active).
Take `N[C@@H](Cc1ccc(Oc2cc(I)c(O)c(I)c2)c(I)c1)C(=O)O`: the Potency result is “inactive”.
`CCOc1cc(Oc2ccc(C(F)(F)F)cc2Cl)ccc1[N+](=O)[O-]`: the Potency result was “inactive”.
The same measure, in the same setting: the entry for `CC(Cc1ccccc1)NCCn1cnc2c1c(=O)n(C)c(=O)n2C` (stereo not given) is “inactive”.
Still for that read-out and setting: the figure for `Cc1ccc([N+](=O)[O-])[c]2c1[O][Hg]2` is 2.66 µM (active); for `CC1(C)C(C(=O)OC(C#N)c2cccc(Oc3ccccc3)c2)C1(C)C` (stereo not given) it is “inactive”; for `C=C(C)C(=O)[O][Sn]([CH2]CCC)([CH2]CCC)[CH2]CCC` it is 0.433 µM (active).
Consider `CCCN(CC1CC1)c1c([N+](=O)[O-])cc(C(F)(F)F)cc1[N+](=O)[O-]`, for which the Potency is 48.6 µM (active).
On the same count and under the same terms, then `COc1ccc(Cc2nccc3cc(OC)c(OC)cc23)cc1OC`, with “inactive”; and `COC1=CC(=O)O[C@@H](/C=C/c2ccc3c(c2)OCO3)C1`, with “inactive”.
Same read-out and setting: then `Brc1ccc(Oc2ccc(Br)cc2Br)c(Br)c1`, with 6.12 µM (active).
For the molecule `CC(C)N1C(=O)N(c2ccccc2)CSC1=NC(C)(C)C`, the Potency entry was “inactive”.
As for `COC(=O)COc1ccc(Cl)cc1Cl`, the Potency entry is “inactive”.

Another assay concerns the target Gonadotropin-releasing hormone receptor (Homo sapiens) (UniProt P30968). Put plainly: Human gonadotropin-releasing hormone receptor (GnRHR) small molecule agonists, calcium flux assay in GnRHR-HEK293 cells (AID 1920063). The note with it: calcium flux fluorescence, agonist mode; series mostly up to 57.6 µM. A digest of the protocol: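 Agonist mode: compounds at 15 concentrations, in triplicate, went onto calcium dye-loaded GnRHR-HEK293 cells. Intracellular calcium was then followed as 480/540 nm fluorescence at 1 s intervals over 3 min.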
In general terms: Calcium assays in cells follow changes in intracellular calcium, usually with a dye or a luminescent sensor.
Take `S=C=NCCc1ccccc1`: the Potency entry is “inactive”.
With `Clc1cc(Cl)c(-c2cc(Cl)c(Cl)cc2Cl)cc1Cl`, the Potency result was “inactive”.
Still for that read-out and setting: the entry for `CC1=C2C[C@H]3[C@@H](CC=C4C[C@@H](O)CC[C@@]43C)[C@@H]2CC[C@]12O[C@@H]1C[C@H](C)CN[C@H]1[C@H]2C` is “inactive”; for `Cc1nc2ccccc2c(=O)n1-c1ccccc1Cl` it is “inactive”; for `ClC1=C(Cl)[C@]2(Cl)[C@H]3[C@H]([C@@H]4C=C[C@H]3C4)[C@@]1(Cl)C2(Cl)Cl` it is “inactive”.
With `CC(C)[C@@H](C(=O)O[C@@H](C#N)c1cccc(Oc2ccccc2)c1)c1ccc(Cl)cc1`, the Potency result was “inactive”.
Same read-out and setting: then `O=C(Cl)c1ccc(Cl)cc1`, with “inactive”.
On the same count and under the same terms, then `CCCCOCN(C(=O)CCl)c1c(CC)cccc1CC`, with “inactive”; and `Nc1ccc([N+](=O)[O-])cc1Cl`, with “inactive”; and `CCCCP(CCCC)CCCC`, with “inactive”.
Take `CC(C)c1c(CN(C)C(C)Cc2ccccc2)n(C)n(-c2ccccc2)c1=O` (stereo not given): the Potency entry was “inactive”.
Take `C[C@]12C/C(=C/O)C(=O)C[C@@H]1CC[C@@H]1[C@@H]2CC[C@@]2(C)[C@H]1CC[C@]2(C)O`: the Potency result was “inactive”.
The same measure, in the same setting: the entry for `ClC1=C(Cl)[C@]2(Cl)[C@H]3[C@H]([C@H]4C=C[C@H]3C4)[C@@]1(Cl)C2(Cl)Cl` is “inactive”; for `COC(=O)C(c1ccccc1)C1CCCCN1` (stereo not given) it is “inactive”.
Consider `CN1C(=O)[C@@H](NC(=O)c2cc3ccccc3[nH]2)N=C(c2ccccc2)c2ccccc21`, for which the Potency result is “inactive”.
For `CCO[C@H]1O[C@@H]2OC3(C)CC[C@H]4[C@H](C)CC[C@@H]([C@H]1C)[C@@]24OO3`, the Potency entry was “inactive”.
For `O=NN(CCO)CCO`, the Potency entry was “inactive”.
The same measure, in the same setting: then `CCOC(=O)C(Cl)Cc1cc(-n2nc(C)n(C(F)F)c2=O)c(F)cc1Cl` (stereo not given), with “inactive”; and `C[C@H]1O[C@@H](O[C@H]2[C@@H](O)C[C@H](O[C@H]3[C@@H](O)C[C@H](O[C@H]4CC[C@@]5(C)[C@H](CC[C@@H]6[C@@H]5CC[C@]5(C)[C@@H](C7=CC(=O)OC7)CC[C@]65O)C4)O[C@@H]3C)O[C@@H]2C)C[C@H](O)[C@@H]1O`, with “inactive”.
The same measure, in the same setting: then `[O-][Br+2]([O-])O`, with “inactive”.
Still for that read-out and setting: the entry for `C[C@@H]1C[C@@H]([C@H](O)CC2CC(=O)NC(=O)C2)C(=O)[C@@H](C)C1` is “inactive”.
In the case of `Nc1c(Cl)c(F)nc(OCC(=O)O)c1Cl`, the Potency entry was “inactive”.
`OC(Cc1ccccc1Cl)(Cn1[nH]cnc1=S)C1(Cl)CC1` (stereo not given): the Potency entry was “inactive”.
Same read-out and setting: the entry for `N#CC(C#N)=C(C#N)C#N` is “inactive”; for `CC1COC(Cn2cncn2)(c2ccc(Oc3ccc(Cl)cc3)cc2Cl)O1` (stereo not given) it is “inactive”.
Consider `COCC(C)N(C(=O)CCl)c1c(C)csc1C` (stereo not given), for which the Potency result was “inactive”.
Same read-out and setting: then `N[C@@H](Cc1ccc(Oc2cc(I)c(O)c(I)c2)c(I)c1)C(=O)O`, with “inactive”; and `CCOc1cc(Oc2ccc(C(F)(F)F)cc2Cl)ccc1[N+](=O)[O-]`, with “inactive”; and `CC(Cc1ccccc1)NCCn1cnc2c1c(=O)n(C)c(=O)n2C` (stereo not given), with “inactive”.
Take `Cc1ccc([N+](=O)[O-])[c]2c1[O][Hg]2`: the Potency was 16.9 µM (active).
Regarding `CC1(C)C(C(=O)OC(C#N)c2cccc(Oc3ccccc3)c2)C1(C)C` (stereo not given), the Potency result is “inactive”.
On the same count and under the same terms, the figure for `C=C(C)C(=O)[O][Sn]([CH2]CCC)([CH2]CCC)[CH2]CCC` is 15.5 µM (active); for `CCCN(CC1CC1)c1c([N+](=O)[O-])cc(C(F)(F)F)cc1[N+](=O)[O-]` it is “inactive”; for `COc1ccc(Cc2nccc3cc(OC)c(OC)cc23)cc1OC` it is “inactive”.
Same read-out and setting: then `COC1=CC(=O)O[C@@H](/C=C/c2ccc3c(c2)OCO3)C1`, with “inactive”.
On to `Brc1ccc(Oc2ccc(Br)cc2Br)c(Br)c1`, for which the Potency result is “inactive”.
Regarding `CC(C)N1C(=O)N(c2ccccc2)CSC1=NC(C)(C)C`, the Potency entry is “inactive”.
As to `COC(=O)COc1ccc(Cl)cc1Cl`, the Potency result is “inactive”.
